Measurements published in the supplement of paper PMC10338343.
± gives the standard deviation.

What was measured:
[1] = system: MILI (PIWIL2) piRISC loaded with L1MC piRNA (26 nt); experiment: pre-steady-state target cleavage rate (min^-1); guide: L1MC piRNA 5'p-UAACUAAAUACUAUGCAAGCUGUAGG; higher = faster piRNA-guided slicing of the target
In short: (§1)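 The pre-steady-state cleavage rate came from a burst-and-steady-state fit to pooled data from three Cleave-'n-Seq trials, in which uncleaved targets were sequenced and normalised to depth and to weakly complementary targets. Each reaction held 0.1 nM transcribed, DNA-blocked target RNA library and 1 nM active affinity-purified piRISC carrying one synthetic guide, with or without 500 nM GTSF1 partner protein, in HEPES–potassium acetate buffer at 33 °C for 0–8 or 0–960 min. k3 was capped at 0.0001 min^-1.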

[2] = system: EfPiwi piRISC loaded with L1MC piRNA (26 nt); experiment: pre-steady-state target cleavage rate (min^-1); auxiliary factor: 500 nM Ephydatia muelleri Gtsf1; guide: L1MC piRNA 5'p-UAACUAAAUACUAUGCAAGCUGUAGG; MIWI and MILI are mouse PIWI proteins and EfPiwi is from a freshwater sponge; tags in brackets are library labels; higher = faster piRNA-guided slicing of the target
In short: as §1

[3] = auxiliary factor: 500 nM mouse GTSF1
[4] = auxiliary factor: none (no GTSF1)

| Sequence | pre-steady-state target cleavage rate [1, 3] | pre-steady-state target cleavage rate [1, 4] | pre-steady-state target cleavage rate [2] |
| --- | --- | --- | --- |
| UCCUGGAUGUGCUUGGUAAGUAUUUAGUUA | 0.00666 ± 0.0036 | 0.00551 ± 0.0023 | – |
| UCCUGCUACAGCUAGCAAAGUAUUUAGUUA | 0.137 ± 0.012 | 0.00463 ± 0.0024 | 0.0328 ± 0.0098 |
| UCCUGGAUGUCCUAGCAUAGUAUUUAGUUA | 0.0817 ± 0.015 | 0.00379 ± 0.002 | – |
| UCCUGGAUGUCGAAGCAUAGUAAUUUAGUUA | 0.0148 ± 0.0051 | 0.0059 ± 0.0018 | – |
| UCCUGGAUGUCGUUGCAUAGUCUUUAGUUA | 0.0286 ± 0.0084 | 0.00414 ± 0.0025 | – |
| UCCUGGAUGUCGAAGCAUAGUAGUUUAGUUA | 0.00907 ± 0.0034 | 0.00276 ± 0.0022 | – |
| UCCUGGAUCAGCUUGCAUAGUAAAUAGUUA | 0.171 ± 0.024 | 0.00496 ± 0.0026 | 0.00673 ± 0.0027 |
| UCCUGGAUGUCGAUGCAAAGUAUUUAGUUA | 0.00863 ± 0.0026 | 0.0036 ± 0.0027 | – |
| UCCUGGAUGAGCUUGCAUAGUAUUUAGUGA | 0.193 ± 0.025 | 0.00439 ± 0.003 | – |
| UCCUGCUACAGCUUGCAUUCUAUUUAGUUA | 0.0454 ± 0.0087 | 0.00339 ± 0.0024 | – |
| UCCUGGAUGUGCAUGCAUAGUAUUUACUUA | 0.065 ± 0.018 | 0.00616 ± 0.0026 | – |
| UCCUGGAUGUCCUUGCAUCGUAUUUAGUUA | 0.0423 ± 0.015 | 0.00482 ± 0.0021 | – |
| UCCUCCUACAGCUUGCAUAGUAUAAAGUUA | 0.137 ± 0.023 | 0.00301 ± 0.0023 | 0.00527 ± 0.0031 |
| UCCUGCUACAGGUUGCAUAGUAUUUAGUUA | 0.246 ± 0.011 | 0.013 ± 0.0028 | 0.0242 ± 0.0053 |
| UCCUGGAACAGCUAGGAUAGUAUUUAGUUA | 0.26 ± 0.016 | 0.00746 ± 0.002 | – |
| UCCUGGAUGAGCUACCAUAGUAUUUAGUUA | 0.101 ± 0.018 | 0.00301 ± 0.0025 | – |
| UCCUGGUACAGCUUCGAUAGUAUUUAGUUA | 0.187 ± 0.025 | 0.00848 ± 0.0025 | – |
| UCCUGGAACUGCUUGCAAAGUAUUUAGUUA | 0.117 ± 0.01 | 0.00518 ± 0.0021 | 0.0228 ± 0.008 |
| UCCUGGAUGUGCUUGCAUAGUUUUUAGUAA | 0.0109 ± 0.0049 | 0.00391 ± 0.0027 | – |
| UCCUGCUACAGCUUGCAUUGAAUUUAGUUA | 0.0223 ± 0.0052 | 0.00353 ± 0.0025 | – |
| UCCUGGAUGAGCUUGCAUAGUAUUUAGUAUA | 0.218 ± 0.028 | 0.00501 ± 0.0033 | – |
| UCCUGGUACAGCUUGCAUAGUAUUUAGUCUA | 0.0602 ± 0.024 | 0.00783 ± 0.0041 | 0.00521 ± 0.0031 |

| Sequence | pre-steady-state target cleavage rate [1, 3] | pre-steady-state target cleavage rate [1, 4] | pre-steady-state target cleavage rate [2] |
| --- | --- | --- | --- |
| UCCUGGAUGUGCUUGCAUAGUAUUUAGUGUA | 0.101 ± 0.015 | 0.00366 ± 0.0034 | – |
| UCCUCCUACAGCUUGGAUAGUUUUUAGUUA | 0.0664 ± 0.0092 | 0.00384 ± 0.0019 | 0.0265 ± 0.007 |
| UCCUCCUACAGCUUGCAAAGUAAUUAGUUA | 0.116 ± 0.012 | 0.00331 ± 0.0024 | – |
| UCCUGGUACAGCUAGCAUAGUAUUUAGUAA | 0.201 ± 0.022 | 0.00371 ± 0.0023 | 0.00365 ± 0.0021 |
| UCCUGGAACAGCUAGCAUAGUAUUUAGUAA | 0.275 ± 0.03 | 0.00673 ± 0.0025 | 0.00289 ± 0.0015 |
| UCCUGGAUGUGCUUGCACAGUAUUUAGUUA | 0.13 ± 0.01 | 0.00631 ± 0.0022 | 0.00686 ± 0.0028 |
| UCCUGGAAGAGCUUGCAUAGUUUUUAGUUA | 0.0486 ± 0.011 | 0.004 ± 0.0023 | 0.00316 ± 0.003 |
| UCCUCCUACAGGUUGGAUAGUAUUUAGUUA | 0.205 ± 0.012 | 0.00699 ± 0.0018 | 0.0118 ± 0.0028 |
| UCCUGGUACACCUUGCAUAGUAUUUAGUAA | 0.182 ± 0.043 | 0.00413 ± 0.0031 | 0.00351 ± 0.0028 |
| UCCUGCUACAGGUUGCAUAGUAAUUAGUUA | 0.216 ± 0.032 | 0.00697 ± 0.0026 | 0.00595 ± 0.0019 |
| UCCUGGAACAGCUUGGAUAGUAAUUAGUUA | 0.21 ± 0.025 | 0.00493 ± 0.0022 | 0.00719 ± 0.0026 |
| UCCUCCUACAGGUUGCAUAGUAUUUUGUUA | 0.137 ± 0.021 | 0.00378 ± 0.0021 | 0.00418 ± 0.0015 |
| UCCUGCUUCAGCUUGCAUAGUAUAUAGUUA | 0.277 ± 0.025 | 0.00438 ± 0.002 | 0.00887 ± 0.0035 |
| UCCUGGAACAGGUUGCAUAGUUUUUAGUUA | 0.0335 ± 0.0065 | 0.00467 ± 0.0021 | 0.00366 ± 0.0018 |
| UCCUGGAACAGCUUGCAUAGUACUUAGUUA | 0.243 ± 0.018 | 0.0101 ± 0.0024 | 0.0218 ± 0.0069 |
| UCCUGGUACAGCUUGCAUAGUAUUUAGUAUA | 0.224 ± 0.031 | 0.00565 ± 0.0029 | 0.00633 ± 0.0024 |
| UCCUCCUACUGCUUGCAUAGUAUAUAGUUA | 0.179 ± 0.021 | 0.00372 ± 0.0022 | 0.0123 ± 0.0054 |
| UCCUGGUACAGCUAGCAUAGUAUUAAGUUA | 0.198 ± 0.032 | 0.00537 ± 0.0026 | 0.00476 ± 0.0024 |
| UCCUGGAUGAGCUUGCAUAGUAUUUUAGUUA | 0.163 ± 0.019 | 0.00807 ± 0.0028 | 0.00631 ± 0.0035 |
| UCCUCCUAGUCCUUGCAUAGUAUUUAGUUA | 0.235 ± 0.018 | 0.00692 ± 0.0015 | 0.0173 ± 0.0063 |
| UCCUGGAUCAGCUUGCAUAGUAAUUUAGUUA | 0.162 ± 0.018 | 0.00701 ± 0.0022 | 0.00371 ± 0.0025 |
| UCCUGGAUGUCCUUGCAUAGUAUUUAAGUUA | 0.173 ± 0.023 | 0.00879 ± 0.0027 | 0.0217 ± 0.0093 |

| Sequence | pre-steady-state target cleavage rate [1, 3] | pre-steady-state target cleavage rate [1, 4] | pre-steady-state target cleavage rate [2] |
| --- | --- | --- | --- |
| UCCUGGAUGAGCUUGCAUUGUAUUUAGUUA | 0.139 ± 0.013 | 0.00846 ± 0.0023 | 0.00376 ± 0.0029 |
| UCCUGCUACAGCUUGUAUAGUAUUUAGUUA | 0.255 ± 0.015 | 0.00693 ± 0.0021 | 0.029 ± 0.0067 |
| UCCUGGAUGUCCUUGCAUAGUACUUAGUUA | 0.0548 ± 0.01 | 0.00401 ± 0.0028 | 0.00586 ± 0.0027 |
| UCCUGGUACAGGAAGCAUAGUAUUUAGUUA | 0.223 ± 0.025 | 0.00538 ± 0.0026 | 0.00248 ± 0.0023 |
| UCCUGGAUGUGCUUGCAUAGUAAUUAGUUA | 0.095 ± 0.013 | 0.00684 ± 0.0024 | 0.00847 ± 0.0037 |
| UCCUGCUACAGCUUGCUUACUAUUUAGUUA | 0.114 ± 0.016 | 0.00371 ± 0.0023 | 0.0113 ± 0.005 |
| UCCUGGAUCAGCUUGCAAAGUAUUUAGUAA | 0.12 ± 0.0069 | 0.00426 ± 0.0026 | 0.00607 ± 0.0027 |
| UCCUGGAUGAGCUUGCACAGUAUUUAGUUA | 0.172 ± 0.014 | 0.00869 ± 0.0031 | 0.0152 ± 0.0046 |
| UCCUGGAUCAGCGUGCAUAGUAUUUAGUUA | 0.225 ± 0.015 | 0.00697 ± 0.0035 | 0.0619 ± 0.012 |
| UCCUCCUACAGCUUGCAUAGUAUUUAGUA | 0.177 ± 0.021 | 0.00474 ± 0.0025 | 0.00701 ± 0.0026 |
| UCCUGGAACAACUUGCAUAGUAUUUAGUUA | 0.262 ± 0.022 | 0.0104 ± 0.0027 | 0.0809 ± 0.023 |
| UCCUGGUACAACUUGCAUAGUAUUUAGUUA | 0.273 ± 0.023 | 0.012 ± 0.0031 | 0.017 ± 0.0059 |
| UCCUGGUAGUCCUUGCAUAGUAUUUAGUAA | 0.113 ± 0.025 | 0.00362 ± 0.003 | 0.00627 ± 0.0035 |
| UCCUGGAUCAGCUUGCAUAGUCUUUAGUUA | 0.191 ± 0.011 | 0.00789 ± 0.0024 | 0.0204 ± 0.0053 |
| UCCUGCUACAGCAUGCAAAGUAUUUAGUUA | 0.163 ± 0.015 | 0.00807 ± 0.0029 | 0.00845 ± 0.0025 |
| UCCUCCUACAGCAUGCAUAGUAUAUAGUUA | 0.243 ± 0.021 | 0.00579 ± 0.0023 | 0.00519 ± 0.0032 |
| UCCUGGUAUAGCUUGCAUAGUAUUUAGUUA | 0.252 ± 0.022 | 0.011 ± 0.0024 | 0.0287 ± 0.0075 |
| UCCUCCUUCAGCUUGCAUAGUUUUUAGUUA | 0.0603 ± 0.0091 | 0.00556 ± 0.0016 | 0.00713 ± 0.0023 |
| UCCUGCUACACCAUGCAUAGUAUUUAGUUA | 0.223 ± 0.015 | 0.00794 ± 0.0027 | 0.00582 ± 0.003 |
| UCCUCCUACAGCUUGCAUAGUAUUAUGUUA | 0.15 ± 0.025 | 0.00329 ± 0.0023 | 0.0049 ± 0.0026 |
| UCCUGGAAGAGCUUGGAUAGUAUUUAGUUA | 0.178 ± 0.0086 | 0.00531 ± 0.0023 | 0.00392 ± 0.0027 |
| UCCUGGAACAGGUUGCAUAGUAAUUAGUUA | 0.206 ± 0.017 | 0.0075 ± 0.0018 | 0.0061 ± 0.0024 |
